# KCNQ2 enhance – potentiators of rat KCNQ2 potassium channel; CHO-K1 KCNQ2, FluxOR thallium flux fluorescence; hits give high values; 310,000 compounds, 0.54% hits; B-score at 10 µM; AID 2239;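 active = fluorescence ratio B-score at least 3 SD of library B-scores, with initial fluorescence B-score within 3 of them, cut at about 5.3 in these data; same plate scores as AID 2156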;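 also: B-score of peak minus minimum over baseline fluorescence ratio after K+ and Tl+ stimulus; positive B-score means potentiation of KCNQ2 with more thallium influx and brighter signal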
# Target sequence (O88943 whole entry, looked up): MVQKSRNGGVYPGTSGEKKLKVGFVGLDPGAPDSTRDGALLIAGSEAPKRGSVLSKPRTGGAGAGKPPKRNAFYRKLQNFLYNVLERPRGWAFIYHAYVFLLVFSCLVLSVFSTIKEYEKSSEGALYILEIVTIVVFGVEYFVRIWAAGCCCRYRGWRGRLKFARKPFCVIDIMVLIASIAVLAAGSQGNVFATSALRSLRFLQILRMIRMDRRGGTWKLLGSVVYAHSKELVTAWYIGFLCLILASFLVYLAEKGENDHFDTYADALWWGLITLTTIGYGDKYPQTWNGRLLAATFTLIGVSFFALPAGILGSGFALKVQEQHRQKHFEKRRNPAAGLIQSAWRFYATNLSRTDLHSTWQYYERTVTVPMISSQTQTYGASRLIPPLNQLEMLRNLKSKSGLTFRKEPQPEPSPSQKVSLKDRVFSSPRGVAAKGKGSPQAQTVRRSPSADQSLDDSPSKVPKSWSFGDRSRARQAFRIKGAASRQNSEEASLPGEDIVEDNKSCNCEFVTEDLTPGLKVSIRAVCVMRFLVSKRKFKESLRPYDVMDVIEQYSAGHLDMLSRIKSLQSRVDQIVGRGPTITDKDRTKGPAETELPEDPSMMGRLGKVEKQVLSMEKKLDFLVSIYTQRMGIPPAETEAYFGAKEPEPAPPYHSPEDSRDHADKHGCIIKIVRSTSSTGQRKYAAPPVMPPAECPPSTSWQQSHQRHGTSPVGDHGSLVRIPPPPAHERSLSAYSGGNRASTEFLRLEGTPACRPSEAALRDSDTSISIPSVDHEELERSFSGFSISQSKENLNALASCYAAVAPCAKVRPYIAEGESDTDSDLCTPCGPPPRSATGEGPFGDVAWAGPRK
# KCNQ2 block – blocks the rat KCNQ2 potassium channel. O88943. CHO-K1 KCNQ2, FluxOR thallium flux, 20 min; hits give low values. B-score at 10 µM. 310,000 compounds, 1.1% hits;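 active = fluorescence ratio B-score at most minus 3 library SDs, with starting brightness B-score within 2 library SDs, cut at about -5.5 in these data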
# Active calls of the source: *; i = inactive; / = no result given. Rows were chosen to be rich in hits. Some 1.6% of all compounds tested hit in one or more screens of this group.
SMILES,KCNQ2 enhance,KCNQ2 block
Cc1ccc(CN(Cc2ccc(C)o2)C(=S)NCC(=O)O)cc1,0.52,i
Cc1nc(SCC(=O)OCc2ccccc2)c(C#N)c(-c2ccccc2)c1C(=O)Nc1ccccc1,/,i
CCC(CC)C(=O)N1c2ccc(F)cc2CCC1C (configuration not stated),/,i
CCOC(=O)CC1C(=O)NCCN1c1nc2ccc(C)cn2c(=O)c1/C=C1\SC(=S)N(CC(C)C)C1=O (configuration not stated),/,i
C#CCNC(=O)C1=C[C@@H](c2ccc(Br)cc2)C[C@@H](OCc2ccc(CO)cc2)O1,/,i
Cn1c(=O)c([N+](=O)[O-])c(Cl)c2ccccc21,-6.2,-6.2*
Cc1ccc(NC(=O)Nc2ccccc2CC[N+](=O)[O-])cc1,/,i
CC(=C/c1ccccc1)/C=N/Nc1nc(N2CCCCC2)nc(N2CCCCC2)n1,/,i
CC(=O)Nc1ccc(NC(=O)c2ccc3c(c2)CCN3S(C)(=O)=O)cc1,/,i
COc1cc(OC)c(C2C(C#N)=C(N)OC3=C2C(=O)CC(C)(C)C3)cc1OC (configuration not stated),1.1,i
Cc1ccc(OC(=O)C(C)c2cccc(C(=O)c3ccccc3)c2)cc1 (configuration not stated),/,i
O=C(OCc1cccc([N+](=O)[O-])c1)c1cccnc1Cl,0.22,i
Cc1ccc(N(C)S(=O)(=O)c2cccc(C(=O)NCC(c3cccs3)N3CCOCC3)c2)cc1 (configuration not stated),-6.8,-6.8*
Cc1cccc(C)c1NC(=O)CN(C)C(=O)CC1OC(=O)c2ccccc21 (configuration not stated),0.09,i
CCOC(=O)N1CCC(NC(=O)c2oc3c(C)c(C)ccc3c2C)CC1,-5.7,-5.7*
CCCC1S/C(=N/N=C/c2ccc(OC)cc2)N(Cc2ccccc2)C1=O (configuration not stated),-6.2,-6.2*
O=C(N/N=C/c1ccc(OCC(=O)N2CCCC2)cc1)C(=O)NC1CC1,/,i
N#C/C(=N\Nc1ccc(F)cc1)C(=O)C1CC1,2,i
O=C(NCC1CCCO1)c1ccc(COc2ccccc2Br)cc1 (configuration not stated),5.3*,i
CC1(c2ccccc2)CC(C)(C)N2C(=O)C3(C(C#N)=C(N)Oc4cc(O)ccc43)c3cccc1c32 (configuration not stated),2.5,i
Cc1cc(C)n(C(=O)c2c([N+](=O)[O-])c(C)nn2C)n1,0.67,i
COc1ccc(S(=O)(=O)N2CCOCC2)cc1C(=O)N1CCCCCC1,1.2,i
Cc1cc(C)n2c(=S)[nH]nc2n1,0.73,i
CCOc1ccc2[nH]c(=O)c(C(c3nnnn3Cc3ccco3)N3CCCC(C)C3)cc2c1 (configuration not stated),-6.5,-6.5*
COc1ccc(S(=O)(=O)NNC(=O)C23CC4CC(CC(C4)C2)C3)cc1,/,i
SMILES,KCNQ2 enhance,KCNQ2 block
Cc1ccc2cc(C#N)c(NCCNC(=S)NCCCN(C)C)nc2c1C,/,i
O=C(C[n+]1cc(Br)cc2ccccc21)c1ccc(Cl)cc1,-7.5,-7.5*
COc1ccccc1NC(=S)N=Nc1c(O)[nH]c2ccc(Br)cc12,/,i
O=c1c2ccccc2[nH]c(=S)n1Cc1ccccc1,0.43,i
O=C(NC1CCCCC1)C1CC(=O)N(c2ccc(Cl)cc2)C1 (configuration not stated),0.99,i
CCCCCCc1ccc(OCC(=O)O)cc1OCC(=O)O,0.39,i
COc1ccc2c(c1OC)C(C1c3c(cc4c(c3OC)OCO4)CCN1C)OC2=O (configuration not stated),/,i
CC1CCCC(C)N1C(=O)CSCc1ccc(Cl)cc1 (configuration not stated),-6.3,-6.3*
COc1ccccc1S(=O)(=O)Cc1ccc(C(=O)N2CCN(c3ccc(C)cc3)C(C)C2)o1 (configuration not stated),-6.6,-6.6*
O=C(CSc1nnc(-c2ccc(O)cc2)n1Cc1ccco1)c1cccs1,0.02,i
COc1cc(CNc2ccc(C(=O)O)cc2)cc(Br)c1OCC(=O)NC(C)(C)C,/,i
CCc1ccc(N/C(SCc2ccccc2C)=C(/C#N)C(=O)NCc2ccco2)cc1,-6.1,-6.1*
COC(=O)C(CCSC)NC(=O)C12CC3CC(CC(C3)C1)C2 (configuration not stated),1,i
O=C(NCCc1ccc(Cl)cc1)C1COc2ccccc2O1 (configuration not stated),-6,-6*
Cc1ccc(C(C)C)c(OCC(=O)Nc2ccc3c(c2)nc(CN2CCCC2)n3C)c1,/,i
CC12CCC(=O)N1C(C(=O)Nc1nc3ccc(Cl)cc3s1)CS2 (configuration not stated),-6,-6*
CCCCC(=Nc1ccccc1OC)C1=C(O)CC(c2ccccc2)CC1=O (configuration not stated),-6.5,-6.5*
CCOC(=O)C(Cc1ccccc1)(Cc1ccccc1)C(C)=O,-6.4,-6.4*
O=C(CN1CCCCCC1)Nc1ccccc1Oc1ccccc1,/,i
CCOc1cc(/C=C(\C#N)C(=O)Nc2cccc(C(=O)O)c2)ccc1OCc1ccc(Br)cc1,/,i
COc1ccc(C(CNC(=O)c2ccc(S(=O)(=O)N3CCCC3)cc2)N2CCOCC2)cc1 (configuration not stated),/,i
C1=C(CCNCC2CC2)CCCC1,1.2,i
CN(C)c1nc(NCc2ccccc2)nc(N/N=C/c2ccccc2F)n1,/,i
O=C(c1ccccc1)N1CCc2ccccc21,/,i
CCC(C)N(C(=O)COc1ccccc1C(=O)NCc1ccccc1)C1CCS(=O)(=O)C1 (configuration not stated),/,i
SMILES,KCNQ2 enhance,KCNQ2 block
O=C(c1ccc(F)cc1F)N1CCC(N2CCC(C(=O)N3CCOCC3)CC2)CC1,0.43,i
CCOc1ccc(CCNC(=O)C(O)c2ccccc2)cc1 (configuration not stated),0.18,i
Cc1ccc2nccc(C(=O)N3CCCC(N4CCN(c5ccc(F)cc5)CC4)C3)c2c1 (configuration not stated),-6.5,-6.5*
CCCC(=O)OC(C(=O)Nc1cc(C(F)(F)F)ccc1Cl)c1ccccc1 (configuration not stated),-5.6,-5.6*
COc1ccc(NC(=O)COC(=O)c2c3c(nc4ccccc24)CCCC3)cc1,/,i
CCc1ccc(NC(=O)C(=O)NNC(=O)COc2cccc(OC)c2)cc1,6*,i
CC1CCN(c2ccccc2NC(=S)NC(=O)c2cccs2)CC1,/,i
COCCn1nnnc1C(c1ccc(OC)c(OC)c1)N1CCN(c2nc3ccccc3s2)CC1 (configuration not stated),/,i
COc1ccccc1N1CCN(/N=C/c2ccc([N+](=O)[O-])cc2)CC1,/,i
Cc1sc2ncnc(N3CCC(C(=O)N(CC(C)C)c4nc5ccccc5s4)CC3)c2c1C,-6.2,-6.2*
N#Cc1nc(COc2cccc(Cl)c2)oc1N1CCCC1,/,i
COc1ccc(CN2CCN(Cc3cccc(Oc4ccccc4)c3)CC2)c(OC)c1OC,-7.5,-7.5*
O=C(OCC#CCSc1nnc(-c2ccccc2)o1)c1cccs1,/,i
CC(C)(C)c1cc(NC(=O)CCSc2nnc3ccccn23)cc(C(C)(C)C)c1,0.56,i
CC(C)NC(=O)CC(=O)N/N=C/c1ccc(F)cc1,0.95,i
Cn1c(=O)c2c(-c3ccccc3)n(C3CCCCC3)cc2n(C)c1=O,/,i
O=C(Nc1ccc(F)c(F)c1)c1ccc(F)c(S(=O)(=O)N2CCC3(CC2)OCCO3)c1,5.4*,i
CCOc1cc(/C=N/Nc2nc(N3CCCC3)nc(N3CCCC3)n2)ccc1O,-8.3,-8.3*
N#CC/C(N)=N/NC(=O)CCCNc1ncc(C(F)(F)F)cc1Cl,0.71,i
CC(=O)C(Cc1ccccc1)(Cc1ccccc1)C(C)=O,0.24,i
COc1ccc(NC(=O)COc2ccccc2C)cc1S(=O)(=O)N1CCCCC1,/,i
COc1ccccc1OCC(=O)N/N=C/c1c(O)ccc2ccccc12,-6,-6*

# Source: PubChem BioAssay (Johns Hopkins Ion Channel Center)
